The record followed here is PubChem BioAssay (NCATS).

Results filed as inconclusive are left out. Activity calls are given as the source filed them. Calls follow the shape of the dose curve; as a rule, active = well fitted curve in the direction sought with a large enough effect; inconclusive = small, poorly fitted or top-dose-only effect, or another doubt; inactive = no such curve, though single readings can be large; an effect the other way counts as inactive or inconclusive.

The first assay in a line: BET inhibitor-based combinations targeting novel dependencies in MECOM-rearranged (r) AML: SET-2 cell line (AID 2202231). Also: nearly all actives have a fitted effect of over 35% in size. Also: potency is read from the fitted curve at half-maximal effect.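 As to viability: plate controls were DMSO treated cells for no effect and wells without cells for full effect.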 The settings on record: SET-2 AML cells viability, CellTiter-Glo luminescence, 48 h; viability: hits give low values, concentration not given here. The method, boiled down:
(§1)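 Here, 11-point titrations of each agent were applied to 500 seeded cells and incubated 48 hr; CellTiter-Glo signal, scaled against DMSO and empty wells, was integrated as AUC, then Z-scored within the individual line.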
For orientation: In ATP-based viability assays light output follows the ATP content of the culture.
As a reminder, the viability is a read-out of living cells in per cent, often relative to untreated cells. As to `CC(=O)O[C@]1(C(C)=O)CC[C@H]2[C@@H]3C=C(Cl)C4=CC(=O)[C@@H]5C[C@@H]5[C@]4(C)[C@H]3CC[C@@]21C`, the viability was 80.8% (inactive).

Take `CC(C)NCC(O)c1ccc(O)c(O)c1` (centres undefined): the viability is 106% (inactive).

For the compound `O=C1CCc2cc(OCCCCc3nnnn3C3CCCCC3)ccc2N1`, the Potency is 16.6 µM (active).

Regarding `CC(C)c1c(C(=O)Nc2ccccc2)c(-c2ccccc2)c(-c2ccc(F)cc2)n1CC[C@@H](O)C[C@@H](O)CC(=O)O`, the Potency is 7.23 µM (active).

In the case of `CCN(CC)CCCC(C)Nc1ccnc2cc(Cl)ccc12` (centres undefined), the viability is 102% (inactive).

The nature of another assay: BET inhibitor-based combinations targeting novel dependencies in MECOM-rearranged (r) AML: OCI-AML3 cell line (AID 2202232).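 Also: plate controls were DMSO vehicle wells for no effect and wells without cells for full effect; nearly all actives have a fitted effect of over 35% in size.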 The settings on record: CellTiter-Glo luminescence, 48 h; Potency: OCI-AML3 viability; series mostly up to 46 µM; viability (% of control): at the top concentration. The method, boiled down: as §1
Turning to `CC(=O)O[C@]1(C(C)=O)CC[C@H]2[C@@H]3C=C(Cl)C4=CC(=O)[C@@H]5C[C@@H]5[C@]4(C)[C@H]3CC[C@@]21C`, the “viability (% of control)” value is 62.3% (inactive).

For `CC(C)NCC(O)c1ccc(O)c(O)c1` (centres undefined), the “viability (% of control)” value was 101% (inactive).

As to `O=C1CCc2cc(OCCCCc3nnnn3C3CCCCC3)ccc2N1`, the “viability (% of control)” value is 98.6% (inactive).

For `CCN(CC)CCCC(C)Nc1ccnc2cc(Cl)ccc12` (centres undefined), the viability (% of control) was 92.2% [at 8.46 µM] (inactive).

The nature of a further assay: BET inhibitor-based combinations targeting novel dependencies in MECOM-rearranged (r) AML: MV-4-11 cell line (AID 2202233). Also: nearly all actives have a fitted effect of over 45% in size. Also: potency is read from the fitted curve at half-maximal effect.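 As to viability, % of control: plate controls were DMSO for no effect and blank wells for full effect.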 Conditions: MV-4-11 AML viability, CellTiter-Glo luminescence, 48 h; series mostly up to 46 µM; viability, % of control: at the top concentration. The method, boiled down:
(§2)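 Normalized to DMSO and empty-well controls, the luminescence data from CellTiter-Glo after 48 hr drug exposure were fitted across 11 concentrations. Reported metrics are area under the dose-response curve and its Z-transformed form.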
With `CC(C)NCC(O)c1ccc(O)c(O)c1` (centres undefined), the “viability, % of control” value is 109% (inactive).

On to `CC(C)c1c(C(=O)Nc2ccccc2)c(-c2ccccc2)c(-c2ccc(F)cc2)n1CC[C@@H](O)C[C@@H](O)CC(=O)O`, for which the Potency was 5.74 µM (active).

For the compound `CCN(CC)CCCC(C)Nc1ccnc2cc(Cl)ccc12` (centres undefined), the viability, % of control is 101% [at 8.46 µM] (inactive).

Another assay can be described thus: BET inhibitor-based combinations targeting novel dependencies in MECOM-rearranged (r) AML: HNT-34 cell line (AID 2202234). Also: nearly all actives have a fitted effect of over 35% in size. Also: potency is read from the fitted curve at half-maximal effect.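 As to viability (% of control): plate controls were vehicle wells for no effect and cell-free wells for full effect.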 Conditions: HNT-34 AML viability, CellTiter-Glo luminescence, 48 h; series mostly up to 46 µM; viability (% of control): at the top concentration. The method, boiled down:
as §2
Take `CC(C)NCC(O)c1ccc(O)c(O)c1` (centres undefined): the “viability (% of control)” value is 90.9% (inactive).

For `O=C1CCc2cc(OCCCCc3nnnn3C3CCCCC3)ccc2N1`, the “viability (% of control)” value was 85.1% (inactive).

On to `CC(C)c1c(C(=O)Nc2ccccc2)c(-c2ccccc2)c(-c2ccc(F)cc2)n1CC[C@@H](O)C[C@@H](O)CC(=O)O`, for which the Potency is 10.2 µM (active).

Another assay is described as follows: BET inhibitor-based combinations targeting novel dependencies in MECOM-rearranged (r) AML: AML-191 cell line (AID 2202236;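 also: plate controls were vehicle wells for no effect and wells without cells for full effect; nearly all actives have a fitted effect of over 35% in size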). The settings on record: AML-191 viability, CellTiter-Glo luminescence, 48 h; series mostly up to 46 µM; viability (% of control): at the top concentration. The method, boiled down: as §1
Turning to `CC(C)NCC(O)c1ccc(O)c(O)c1` (centres undefined), the “viability (% of control)” value is 101% (inactive).

With `O=C1CCc2cc(OCCCCc3nnnn3C3CCCCC3)ccc2N1`, the “viability (% of control)” value was 88.7% (inactive).

For the compound `CCN(CC)CCCC(C)Nc1ccnc2cc(Cl)ccc12` (centres undefined), the viability (% of control) was 95.1% [at 8.46 µM] (inactive).

The nature of the next assay: BET inhibitor-based combinations targeting novel dependencies in MECOM-rearranged (r) AML: AML-194 cell line (AID 2202237; also: nearly all actives have a fitted effect of over 40% in size; also: potency is read from the fitted curve at half-maximal effect;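 as to viability (% of control): plate controls were vehicle wells for no effect and wells without cells for full effect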). Conditions: AML-194 (MECOM-r AML) viability, CellTiter-Glo, 48 h; series mostly up to 46 µM; viability (% of control): at the top concentration. The method, boiled down: as §1
Turning to `CC(=O)O[C@]1(C(C)=O)CC[C@H]2[C@@H]3C=C(Cl)C4=CC(=O)[C@@H]5C[C@@H]5[C@]4(C)[C@H]3CC[C@@]21C`, the “viability (% of control)” value is 80.3% (inactive).

`CC(C)NCC(O)c1ccc(O)c(O)c1` (centres undefined): the “viability (% of control)” value was 110% (inactive).

As for `O=C1CCc2cc(OCCCCc3nnnn3C3CCCCC3)ccc2N1`, the “viability (% of control)” value is 93.1% (inactive).

As to `Cc1ccc(-c2cc(C(F)(F)F)nn2-c2ccc(S(N)(=O)=O)cc2)cc1`, the “viability (% of control)” value is 81.1% (inactive).

On to `CC(C)c1c(C(=O)Nc2ccccc2)c(-c2ccccc2)c(-c2ccc(F)cc2)n1CC[C@@H](O)C[C@@H](O)CC(=O)O`, for which the Potency was 12.9 µM (active).

`CCN(CC)CCCC(C)Nc1ccnc2cc(Cl)ccc12` (centres undefined): the viability (% of control) is 111% [at 8.46 µM] (inactive).
